# Legend:
# Experiment in all cases: DAPPL (digital affinity profiling via proximity ligation, sequencing); 10 mM Tris-HCl pH 7.5, 50 mM NaCl, 1 mM DTT, 4% glycerol, room temperature, 30 min; GST-TFs on glutathione beads, 16-mer random dsDNA library, 0.1% formaldehyde crosslink after washing; high values mean tight binding
# FLI1 = target: T1, FLI1 (Homo sapiens, UniProt Q01543 1-452); conditions: protein: recombinant; tags: N-terminal GST; dsDNA, one strand shown
# T1 sequence: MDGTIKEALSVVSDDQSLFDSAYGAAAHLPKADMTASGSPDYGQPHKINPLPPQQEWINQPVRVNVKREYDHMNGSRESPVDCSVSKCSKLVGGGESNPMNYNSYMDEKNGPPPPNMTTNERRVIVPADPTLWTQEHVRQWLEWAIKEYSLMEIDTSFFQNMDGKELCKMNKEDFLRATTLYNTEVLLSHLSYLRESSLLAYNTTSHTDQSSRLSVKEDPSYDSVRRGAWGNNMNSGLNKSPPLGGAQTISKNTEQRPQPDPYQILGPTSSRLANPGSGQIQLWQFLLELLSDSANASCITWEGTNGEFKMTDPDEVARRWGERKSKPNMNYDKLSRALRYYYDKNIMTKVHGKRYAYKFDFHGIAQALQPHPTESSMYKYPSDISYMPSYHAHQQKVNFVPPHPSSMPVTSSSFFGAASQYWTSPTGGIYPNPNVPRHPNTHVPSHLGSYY
# Method in brief: (§1)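 Binding signal is given per hexamer as its read frequency for a factor divided by its frequency in the tag-only sample. GST-fused human transcription factors were expressed in yeast, captured on glutathione beads, barcoded with DNA and pooled with that sample, then incubated with 200 nmole of a 16-mer random double-stranded DNA library in Tris/NaCl/DTT/glycerol buffer for 30 min at room temperature. The pools were then washed, crosslinked, proximity-ligated, amplified by PCR and sequenced on an Illumina NextSeq500.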
# ELK1 = target: T2, ELK1 (Homo sapiens, UniProt P19419 1-428); conditions: protein: recombinant; tags: N-terminal GST; dsDNA, one strand shown
# T2 sequence: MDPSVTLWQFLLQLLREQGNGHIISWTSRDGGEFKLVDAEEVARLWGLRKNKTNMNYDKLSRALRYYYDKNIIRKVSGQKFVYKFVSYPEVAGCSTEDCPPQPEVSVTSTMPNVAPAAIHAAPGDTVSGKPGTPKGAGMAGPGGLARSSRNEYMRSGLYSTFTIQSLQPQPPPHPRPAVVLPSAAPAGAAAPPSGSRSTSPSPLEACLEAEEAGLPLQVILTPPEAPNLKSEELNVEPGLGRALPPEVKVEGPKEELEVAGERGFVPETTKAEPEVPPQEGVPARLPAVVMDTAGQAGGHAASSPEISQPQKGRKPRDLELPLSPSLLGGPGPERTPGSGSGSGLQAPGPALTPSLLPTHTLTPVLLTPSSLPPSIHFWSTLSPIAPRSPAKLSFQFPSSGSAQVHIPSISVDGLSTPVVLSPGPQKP
# Method in brief: as §1
# GABPA = target: T3, GABPA (Homo sapiens, UniProt Q06546 1-454); conditions: protein: recombinant; tags: N-terminal GST; dsDNA, one strand shown
# T3 sequence: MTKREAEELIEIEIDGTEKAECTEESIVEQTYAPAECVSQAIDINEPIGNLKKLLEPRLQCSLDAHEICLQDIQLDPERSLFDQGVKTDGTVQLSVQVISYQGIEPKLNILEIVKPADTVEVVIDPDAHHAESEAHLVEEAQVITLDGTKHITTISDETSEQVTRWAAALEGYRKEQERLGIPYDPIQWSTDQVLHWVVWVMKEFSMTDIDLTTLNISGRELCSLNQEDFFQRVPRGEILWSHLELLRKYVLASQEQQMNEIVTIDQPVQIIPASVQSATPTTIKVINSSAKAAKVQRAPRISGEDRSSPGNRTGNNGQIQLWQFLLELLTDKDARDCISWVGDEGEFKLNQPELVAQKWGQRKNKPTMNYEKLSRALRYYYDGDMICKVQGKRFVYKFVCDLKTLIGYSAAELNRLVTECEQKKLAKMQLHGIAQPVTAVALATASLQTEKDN
# Method in brief: as §1
# ERG = target: T4, ERG (Homo sapiens, UniProt P11308 1-479); conditions: protein: recombinant; tags: N-terminal GST; dsDNA, one strand shown
# T4 sequence: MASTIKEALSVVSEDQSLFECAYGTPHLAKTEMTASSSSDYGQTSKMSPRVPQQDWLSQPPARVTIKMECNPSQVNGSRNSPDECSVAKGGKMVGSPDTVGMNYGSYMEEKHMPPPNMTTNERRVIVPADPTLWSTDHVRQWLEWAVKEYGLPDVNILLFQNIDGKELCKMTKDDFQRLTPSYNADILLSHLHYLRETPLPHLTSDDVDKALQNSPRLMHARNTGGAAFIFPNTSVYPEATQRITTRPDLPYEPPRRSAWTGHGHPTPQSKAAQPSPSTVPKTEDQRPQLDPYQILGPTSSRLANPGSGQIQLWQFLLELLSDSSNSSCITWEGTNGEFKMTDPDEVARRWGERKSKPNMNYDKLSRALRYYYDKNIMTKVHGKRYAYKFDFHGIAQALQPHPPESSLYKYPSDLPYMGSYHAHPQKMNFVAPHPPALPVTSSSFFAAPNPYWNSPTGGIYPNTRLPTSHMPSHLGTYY
# Method in brief: as §1
# ELF1 = ELF1 (Homo sapiens, UniProt P32519 1-619); conditions: protein: recombinant; tags: N-terminal GST; dsDNA, one strand shown
# Chain of ELF1 (P32519 whole entry): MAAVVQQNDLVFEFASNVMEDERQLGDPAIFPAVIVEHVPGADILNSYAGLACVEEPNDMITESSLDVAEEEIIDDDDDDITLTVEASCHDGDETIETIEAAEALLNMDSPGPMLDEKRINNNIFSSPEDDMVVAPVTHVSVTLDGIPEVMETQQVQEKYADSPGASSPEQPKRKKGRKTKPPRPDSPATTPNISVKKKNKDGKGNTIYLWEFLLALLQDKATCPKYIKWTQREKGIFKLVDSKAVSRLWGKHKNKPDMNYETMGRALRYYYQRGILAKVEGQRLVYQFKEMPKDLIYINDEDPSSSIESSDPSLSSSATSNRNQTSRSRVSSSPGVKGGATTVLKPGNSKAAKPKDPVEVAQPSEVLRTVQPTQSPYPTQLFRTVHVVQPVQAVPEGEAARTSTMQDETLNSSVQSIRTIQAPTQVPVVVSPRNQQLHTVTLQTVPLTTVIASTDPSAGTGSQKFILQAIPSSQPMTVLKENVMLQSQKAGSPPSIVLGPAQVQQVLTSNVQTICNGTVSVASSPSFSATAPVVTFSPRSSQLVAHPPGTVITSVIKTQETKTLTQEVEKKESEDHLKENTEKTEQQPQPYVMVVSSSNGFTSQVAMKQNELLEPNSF
# Method in brief: as §1
# EHF = target: T5, EHF (Homo sapiens, UniProt Q9NZC4 1-300); conditions: protein: recombinant; tags: N-terminal GST; dsDNA, one strand shown
# T5 sequence: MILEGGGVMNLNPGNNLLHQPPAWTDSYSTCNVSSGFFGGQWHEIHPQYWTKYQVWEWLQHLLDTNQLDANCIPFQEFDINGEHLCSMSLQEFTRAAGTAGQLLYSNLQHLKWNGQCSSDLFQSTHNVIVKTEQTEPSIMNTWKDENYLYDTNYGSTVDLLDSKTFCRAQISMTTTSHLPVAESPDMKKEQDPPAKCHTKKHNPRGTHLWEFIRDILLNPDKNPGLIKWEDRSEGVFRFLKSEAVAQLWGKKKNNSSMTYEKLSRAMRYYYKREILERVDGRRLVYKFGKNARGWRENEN
# Method in brief: as §1
# SPI1 = SPI1 (Homo sapiens, UniProt P17947 1-270); conditions: protein: recombinant; tags: N-terminal GST; dsDNA, one strand shown
# Method in brief: as §1
# SPIB = SPIB (Homo sapiens, UniProt Q01892 1-262); conditions: protein: recombinant; tags: N-terminal GST; dsDNA, one strand shown
# Chain of SPIB (Q01892 whole entry): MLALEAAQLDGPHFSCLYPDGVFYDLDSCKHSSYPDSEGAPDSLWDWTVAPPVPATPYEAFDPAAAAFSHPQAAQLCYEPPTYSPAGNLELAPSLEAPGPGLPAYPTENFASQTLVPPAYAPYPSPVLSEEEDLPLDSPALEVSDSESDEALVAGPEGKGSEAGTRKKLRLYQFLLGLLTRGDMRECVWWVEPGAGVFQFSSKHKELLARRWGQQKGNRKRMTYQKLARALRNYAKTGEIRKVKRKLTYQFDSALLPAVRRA
# Method in brief: as §1
# ELK3 = target: T6, ELK3 (Homo sapiens, UniProt P41970 1-407); conditions: protein: recombinant; tags: N-terminal GST; dsDNA, one strand shown
# T6 sequence: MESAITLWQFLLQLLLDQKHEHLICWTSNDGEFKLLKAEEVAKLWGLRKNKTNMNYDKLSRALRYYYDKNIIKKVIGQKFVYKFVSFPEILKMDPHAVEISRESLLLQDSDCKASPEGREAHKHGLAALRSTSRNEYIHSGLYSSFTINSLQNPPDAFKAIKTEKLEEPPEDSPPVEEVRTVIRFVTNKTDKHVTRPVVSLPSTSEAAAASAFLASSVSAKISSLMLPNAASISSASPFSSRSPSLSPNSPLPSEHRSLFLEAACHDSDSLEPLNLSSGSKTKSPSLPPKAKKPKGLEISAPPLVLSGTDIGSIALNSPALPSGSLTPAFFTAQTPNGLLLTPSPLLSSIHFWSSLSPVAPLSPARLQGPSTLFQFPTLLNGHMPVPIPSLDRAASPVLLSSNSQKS
# Method in brief: as §1
# FEV = target: T7, FEV (Homo sapiens, UniProt Q99581 1-238); conditions: protein: recombinant; tags: N-terminal GST; dsDNA, one strand shown
# T7 sequence: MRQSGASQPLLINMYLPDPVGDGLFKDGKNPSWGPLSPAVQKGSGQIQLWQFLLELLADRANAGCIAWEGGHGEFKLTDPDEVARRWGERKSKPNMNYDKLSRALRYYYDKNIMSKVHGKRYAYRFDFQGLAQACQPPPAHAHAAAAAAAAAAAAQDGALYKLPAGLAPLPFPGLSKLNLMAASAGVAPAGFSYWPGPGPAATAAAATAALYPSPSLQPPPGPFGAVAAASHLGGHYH
# Method in brief: as §1
# ETV5 = ETV5 (Homo sapiens, UniProt P41161 1-510); conditions: protein: recombinant; tags: N-terminal GST; dsDNA, one strand shown
# Chain of ETV5 (P41161 whole entry): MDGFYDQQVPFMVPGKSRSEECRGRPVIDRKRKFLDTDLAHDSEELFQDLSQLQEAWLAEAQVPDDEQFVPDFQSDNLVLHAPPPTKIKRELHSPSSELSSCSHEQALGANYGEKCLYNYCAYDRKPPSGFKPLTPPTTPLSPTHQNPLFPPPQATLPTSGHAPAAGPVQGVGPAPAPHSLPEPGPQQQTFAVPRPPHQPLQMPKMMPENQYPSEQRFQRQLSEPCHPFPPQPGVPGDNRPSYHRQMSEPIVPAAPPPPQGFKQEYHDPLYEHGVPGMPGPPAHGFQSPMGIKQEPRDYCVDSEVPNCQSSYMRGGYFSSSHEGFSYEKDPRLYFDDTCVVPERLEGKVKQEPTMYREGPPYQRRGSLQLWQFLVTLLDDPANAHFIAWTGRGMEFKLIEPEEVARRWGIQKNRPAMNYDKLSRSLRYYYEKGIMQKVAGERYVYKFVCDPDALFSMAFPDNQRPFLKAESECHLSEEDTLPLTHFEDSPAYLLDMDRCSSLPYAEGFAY
# Method in brief: as §1
# HSF1 = HSF1 (Homo sapiens, UniProt Q00613 1-529); conditions: protein: recombinant; tags: N-terminal GST; chain copies: 3; dsDNA, one strand shown
# Chain of HSF1 (Q00613 whole entry): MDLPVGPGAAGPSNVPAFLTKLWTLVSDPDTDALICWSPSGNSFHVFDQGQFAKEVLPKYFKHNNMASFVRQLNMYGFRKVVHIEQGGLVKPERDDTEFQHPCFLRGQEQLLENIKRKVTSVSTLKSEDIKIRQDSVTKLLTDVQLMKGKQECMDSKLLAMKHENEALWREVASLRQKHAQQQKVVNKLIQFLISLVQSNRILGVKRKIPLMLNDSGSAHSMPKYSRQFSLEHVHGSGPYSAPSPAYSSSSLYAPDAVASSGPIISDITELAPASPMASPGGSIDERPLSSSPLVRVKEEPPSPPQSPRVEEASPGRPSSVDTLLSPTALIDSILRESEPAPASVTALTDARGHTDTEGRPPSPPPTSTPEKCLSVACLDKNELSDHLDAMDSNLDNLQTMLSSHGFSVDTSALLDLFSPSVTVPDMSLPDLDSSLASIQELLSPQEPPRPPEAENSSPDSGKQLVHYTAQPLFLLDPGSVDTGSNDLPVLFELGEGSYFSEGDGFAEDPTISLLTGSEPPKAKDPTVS
# Method in brief: as §1
# SPIC = target: T8, SPIC (Homo sapiens, UniProt Q8N5J4 1-248); conditions: protein: recombinant; tags: N-terminal GST; dsDNA, one strand shown
# T8 sequence: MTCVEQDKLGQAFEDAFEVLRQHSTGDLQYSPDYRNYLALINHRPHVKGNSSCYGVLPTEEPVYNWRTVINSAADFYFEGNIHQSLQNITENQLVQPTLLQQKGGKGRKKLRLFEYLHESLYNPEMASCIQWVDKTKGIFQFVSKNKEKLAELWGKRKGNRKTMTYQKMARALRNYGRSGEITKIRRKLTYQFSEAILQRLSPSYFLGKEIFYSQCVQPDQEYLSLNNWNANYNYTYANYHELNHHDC
# Method in brief: as §1
# ELF4 = ELF4 (Homo sapiens, UniProt Q99607 1-663); conditions: protein: recombinant; tags: N-terminal GST; dsDNA, one strand shown
# Chain of ELF4 (Q99607 whole entry): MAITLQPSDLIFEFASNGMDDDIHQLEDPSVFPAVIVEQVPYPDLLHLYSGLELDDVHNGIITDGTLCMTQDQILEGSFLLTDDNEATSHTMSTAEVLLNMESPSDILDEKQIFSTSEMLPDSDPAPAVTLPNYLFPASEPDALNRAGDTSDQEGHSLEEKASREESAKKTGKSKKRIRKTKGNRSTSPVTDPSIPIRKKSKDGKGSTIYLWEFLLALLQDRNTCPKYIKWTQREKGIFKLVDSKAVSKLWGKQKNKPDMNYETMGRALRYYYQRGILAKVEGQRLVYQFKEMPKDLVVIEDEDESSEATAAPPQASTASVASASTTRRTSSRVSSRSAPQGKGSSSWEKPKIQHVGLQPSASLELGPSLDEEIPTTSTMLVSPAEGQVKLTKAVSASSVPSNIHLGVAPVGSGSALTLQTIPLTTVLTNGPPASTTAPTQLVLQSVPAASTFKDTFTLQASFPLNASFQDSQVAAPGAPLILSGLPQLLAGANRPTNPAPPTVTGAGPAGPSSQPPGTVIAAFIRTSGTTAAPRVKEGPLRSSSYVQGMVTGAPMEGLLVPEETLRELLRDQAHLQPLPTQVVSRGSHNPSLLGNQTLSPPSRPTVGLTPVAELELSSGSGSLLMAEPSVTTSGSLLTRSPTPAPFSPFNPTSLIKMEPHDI
# Method in brief: as §1
# ELK4 = target: T9, ELK4 (Homo sapiens, UniProt P28324-2 1-405); conditions: protein: recombinant; tags: N-terminal GST; dsDNA, one strand shown
# T9 sequence: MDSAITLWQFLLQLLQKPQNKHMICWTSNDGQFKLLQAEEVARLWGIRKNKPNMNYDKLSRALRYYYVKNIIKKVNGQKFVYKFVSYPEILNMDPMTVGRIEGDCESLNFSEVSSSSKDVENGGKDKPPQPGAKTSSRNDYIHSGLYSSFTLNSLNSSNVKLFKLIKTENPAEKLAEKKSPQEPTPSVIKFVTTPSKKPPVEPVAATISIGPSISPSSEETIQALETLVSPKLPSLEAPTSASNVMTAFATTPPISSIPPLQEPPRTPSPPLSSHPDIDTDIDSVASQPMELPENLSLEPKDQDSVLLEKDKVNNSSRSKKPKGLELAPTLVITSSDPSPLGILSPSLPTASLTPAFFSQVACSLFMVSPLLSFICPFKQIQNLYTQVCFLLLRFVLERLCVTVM
# Method in brief: as §1
# ETV2 = target: T10, ETV2 (Homo sapiens, UniProt O00321 1-342); conditions: protein: recombinant; tags: N-terminal GST; dsDNA, one strand shown
# T10 sequence: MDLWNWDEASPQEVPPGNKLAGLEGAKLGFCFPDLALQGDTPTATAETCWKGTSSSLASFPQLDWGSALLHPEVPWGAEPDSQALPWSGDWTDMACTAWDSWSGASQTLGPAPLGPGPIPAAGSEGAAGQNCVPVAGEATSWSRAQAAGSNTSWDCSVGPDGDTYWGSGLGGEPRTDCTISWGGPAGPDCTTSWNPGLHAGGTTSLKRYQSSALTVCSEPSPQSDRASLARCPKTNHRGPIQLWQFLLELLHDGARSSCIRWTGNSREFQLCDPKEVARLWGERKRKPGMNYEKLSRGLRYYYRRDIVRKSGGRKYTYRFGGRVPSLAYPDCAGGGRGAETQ
# Method in brief: as §1
# ELF3 = target: T11, ELF3 (Homo sapiens, UniProt P78545 1-371); conditions: protein: recombinant; tags: N-terminal GST; dsDNA, one strand shown
# T11 sequence: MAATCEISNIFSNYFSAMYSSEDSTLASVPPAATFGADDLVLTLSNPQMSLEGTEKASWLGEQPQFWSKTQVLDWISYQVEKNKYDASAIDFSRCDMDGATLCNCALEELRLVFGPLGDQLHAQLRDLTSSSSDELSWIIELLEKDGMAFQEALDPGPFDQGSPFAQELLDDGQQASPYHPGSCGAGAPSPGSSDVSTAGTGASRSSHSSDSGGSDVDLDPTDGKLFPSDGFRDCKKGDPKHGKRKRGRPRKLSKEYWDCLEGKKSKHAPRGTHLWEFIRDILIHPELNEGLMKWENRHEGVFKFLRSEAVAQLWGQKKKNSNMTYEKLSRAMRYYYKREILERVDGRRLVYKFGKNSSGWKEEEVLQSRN
# Method in brief: as §1
# CRX = CRX (Homo sapiens, UniProt O43186 1-299); conditions: protein: recombinant; tags: N-terminal GST; dsDNA, one strand shown
# Chain of CRX (O43186 whole entry): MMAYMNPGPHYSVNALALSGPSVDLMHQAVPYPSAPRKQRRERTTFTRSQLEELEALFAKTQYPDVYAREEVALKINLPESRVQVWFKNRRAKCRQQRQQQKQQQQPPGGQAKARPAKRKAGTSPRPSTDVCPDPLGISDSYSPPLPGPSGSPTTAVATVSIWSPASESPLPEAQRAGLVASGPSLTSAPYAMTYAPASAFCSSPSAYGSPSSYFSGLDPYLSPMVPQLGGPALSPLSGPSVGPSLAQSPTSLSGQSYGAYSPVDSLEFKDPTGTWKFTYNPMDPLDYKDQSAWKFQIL
# Method in brief: as §1
# ETV1 = ETV1 (Homo sapiens, UniProt P50549 1-477); conditions: protein: recombinant; tags: N-terminal GST; dsDNA, one strand shown
# Chain of ETV1 (P50549 whole entry): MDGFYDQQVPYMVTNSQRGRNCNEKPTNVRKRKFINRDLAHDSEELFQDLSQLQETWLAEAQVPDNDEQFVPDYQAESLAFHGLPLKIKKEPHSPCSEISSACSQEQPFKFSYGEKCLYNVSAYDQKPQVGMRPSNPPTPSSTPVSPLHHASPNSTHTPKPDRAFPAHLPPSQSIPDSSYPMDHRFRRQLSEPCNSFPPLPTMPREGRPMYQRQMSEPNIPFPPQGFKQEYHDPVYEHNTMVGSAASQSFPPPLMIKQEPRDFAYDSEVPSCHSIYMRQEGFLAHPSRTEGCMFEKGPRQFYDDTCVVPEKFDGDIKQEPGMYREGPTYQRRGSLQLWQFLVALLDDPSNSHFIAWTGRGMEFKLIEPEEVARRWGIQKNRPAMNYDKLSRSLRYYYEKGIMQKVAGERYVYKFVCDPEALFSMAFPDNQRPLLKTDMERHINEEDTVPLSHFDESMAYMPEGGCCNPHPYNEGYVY
# Method in brief: as §1
sequence,measurement,setting,value
TAACAA,binding signal,FLI1,"1.22 fold enrichment (6-mer frequency, TF over GST control)"
same,binding signal,ELK1,"1.22 fold enrichment (6-mer frequency, TF over GST control)"
same,binding signal,GABPA,"1.14 fold enrichment (6-mer frequency, TF over GST control)"
same,binding signal,ERG,"1.18 fold enrichment (6-mer frequency, TF over GST control)"
same,binding signal,ELF1,"1.2 fold enrichment (6-mer frequency, TF over GST control)"
same,binding signal,EHF,"1.19 fold enrichment (6-mer frequency, TF over GST control)"
same,binding signal,SPI1,"1.14 fold enrichment (6-mer frequency, TF over GST control)"
same,binding signal,SPIB,"1.13 fold enrichment (6-mer frequency, TF over GST control)"
same,binding signal,ELK3,"1.34 fold enrichment (6-mer frequency, TF over GST control)"
same,binding signal,FEV,"1.18 fold enrichment (6-mer frequency, TF over GST control)"
same,binding signal,ETV5,"1.12 fold enrichment (6-mer frequency, TF over GST control)"
same,binding signal,HSF1,"1.25 fold enrichment (6-mer frequency, TF over GST control)"
same,binding signal,SPIC,"1.12 fold enrichment (6-mer frequency, TF over GST control)"
same,binding signal,ELF4,"1.19 fold enrichment (6-mer frequency, TF over GST control)"
same,binding signal,ELK4,"1.15 fold enrichment (6-mer frequency, TF over GST control)"
same,binding signal,ETV2,"1.26 fold enrichment (6-mer frequency, TF over GST control)"
same,binding signal,ELF3,"1.28 fold enrichment (6-mer frequency, TF over GST control)"
same,binding signal,CRX,"1.48 fold enrichment (6-mer frequency, TF over GST control)"
same,binding signal,ETV1,"1.2 fold enrichment (6-mer frequency, TF over GST control)"
